High-throughput results as filed in PubChem BioAssay.
FBPA coupling cs: coupling enzyme interference in Giardia aldolase counter-screen; coupling enzyme system counterscreen, AmpLite Red fluorescence; activity change, negative = inhibition, % at 58.2 µM, hits read low; hit rate 0.67% among 290,000; AID 2472; in the data active = activity change below about -30%
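Counterscreen of the coupled detection system alone, without aldolase: glyceraldehyde-3-phosphate coupling enzymes plus AmpLite Red readout. Compounds at 57.5 uM final, 10 min RT preincubation, 20 min RT reaction, fluorescence 525/598 nm.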
Tau fibril FP: tau fibrillization inhibition (FP) | P10636 | K18 P301L tau heparin fibrillization, Alexa594 FP, 6 h | Potency, µM (top dose mostly 57.7 µM), for inactives: at the highest dose activity, negative = inhibition, actives largely listed as inhibitors | hit rate 0.39% among 280,000; also: potency is read from the fitted curve at half-maximal effect; nearly all actives have a fitted effect of over 55% in size
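K18 P301L tau (15 uM unlabeled/0.24 uM Alexa 594-labeled, final) + compound + heparin 20 uM final; 100 mM NaOAc pH 7; 6 hr 37 C; ThT 30 uM final added, 1 hr RT; FP ex 555/em 632 nm.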
USP1 inh: blocks the human USP1/UAF1 deubiquitinase complex. recombinant USP1/UAF1, Ub-Rhodamine cleavage fluorescence. Potency, µM (doses to about 57.1 µM), inactives show top-dose activity change, negative = inhibition, usual class: inhibitors. hit rate 0.23% among 390,000; also: potency is read from the fitted curve at half-maximal effect; nearly all actives have a fitted effect of over 60% in size
Target sequence (O94782 whole entry, looked up): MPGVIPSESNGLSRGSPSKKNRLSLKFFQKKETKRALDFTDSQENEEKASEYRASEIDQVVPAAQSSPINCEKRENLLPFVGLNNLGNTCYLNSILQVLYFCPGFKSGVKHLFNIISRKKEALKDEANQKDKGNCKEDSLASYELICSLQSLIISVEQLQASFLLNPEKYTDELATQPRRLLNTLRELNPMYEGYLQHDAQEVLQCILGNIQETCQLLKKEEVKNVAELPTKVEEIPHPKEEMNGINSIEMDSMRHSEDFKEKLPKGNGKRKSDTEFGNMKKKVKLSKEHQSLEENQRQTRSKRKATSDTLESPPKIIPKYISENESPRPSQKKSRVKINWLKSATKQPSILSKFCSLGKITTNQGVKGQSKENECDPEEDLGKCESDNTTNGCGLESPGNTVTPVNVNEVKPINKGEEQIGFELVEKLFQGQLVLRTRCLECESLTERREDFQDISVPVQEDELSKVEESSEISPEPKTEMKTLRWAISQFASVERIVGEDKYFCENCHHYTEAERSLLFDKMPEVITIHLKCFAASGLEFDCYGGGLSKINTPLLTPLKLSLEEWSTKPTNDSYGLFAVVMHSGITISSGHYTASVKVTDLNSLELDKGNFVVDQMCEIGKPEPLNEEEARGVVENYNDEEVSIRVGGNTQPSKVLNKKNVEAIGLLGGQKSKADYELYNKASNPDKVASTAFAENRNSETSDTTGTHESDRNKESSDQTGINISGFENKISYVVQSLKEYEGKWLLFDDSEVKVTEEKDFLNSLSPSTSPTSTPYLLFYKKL
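USP1/UAF1 complex at 1 nM was preincubated with compound for 15 min at room temperature, then Ub-Rho substrate (150nM final) was added. Fluorescence (480/540 nm) was read kinetically, 6 reads every 60 seconds.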
Tau ThT inhib: inhibitors of human tau fibril formation, thioflavin T binding; hit rate 2.1% among 270,000; Potency, µM (highest dose often 57.4 µM), for the others: at the highest dose activity, negative = inhibition, actives largely listed as inhibitors; P10636; recombinant tau K18 P301L, heparin-induced fibrillization, ThT fluorescence; also: potency is read from the fitted curve at half-maximal effect; nearly all actives have a fitted effect of over 55% in size
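Heparin-induced (20 uM) aggregation of recombinant human K18 P301L tau, 15 uM unlabeled with 0.24 uM labeled, pH 7 acetate buffer, 6 hr at 37 C with compound. Fibrils quantified by 30 uM ThT fluorescence after 1 hr ambient incubation.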
Tau fluor cs: counter-screen for tau fibril formation inhibitors | tau K18 P301L (four-repeat tau fragment) Alexa594 fluorescence, heparin fibrillization | Potency, µM (highest dose often 57.7 µM), inactives show top-dose activity change, negative = decrease | hit rate 0.93% among 280,000 | AID 1463; also: potency is read from the fitted curve at half-maximal effect; nearly all actives have a fitted effect of over 55% in size
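Human K18 P301L tau (15 uM unlabeled plus 0.24 uM Alexa 594-labeled, final) in 100 mM sodium acetate pH 7 was mixed with compound and 20 uM heparin and incubated 6 hr at 37 C.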
Starred values were filed as active, the others as inactive; ? = inconclusive; · = no result given; [ ] = remark or other dose. Shown are actives, neighbours in structure and some others; about 2.3% of the full set was active somewhere. Unless noted, calls follow the shape of the dose curve; as a rule, active = well fitted curve in the direction sought with a large enough effect; inconclusive = small, poorly fitted or top-dose-only effect, or another doubt; inactive = no such curve, though single readings can be large; an effect the other way counts as inactive or inconclusive. % is scaled to controls: 0 for no effect and ±100 for the full control effect.

SMILES	FBPA coupling cs	Tau fibril FP	USP1 inh	Tau ThT inhib	Tau fluor cs
COc1ccc(NS(=O)(=O)c2ccc3[nH]c4c(c3c2)CCCC4)c(OC)c1	·	15%	1%	-7%	16µM*[quencher]
COc1cc(OC)c(NC(=O)Nc2cccc(OCc3cc(=O)n4ccccc4n3)c2)cc1Cl	·	8%	2%	?	6.3µM*[quencher]
O=C1c2sc3nc4n(c(=O)c3c2CCC1Br)CCCCC4 (stereo not drawn)	-62*	?	-18%	?	?
CCOc1ccccc1C1C(C#N)=C(N)Oc2n[nH]c(CC)c21 (stereo not drawn)	-1	-1%	-22%	-9%	-9%
O=C1C=C(O)c2[nH]c(=O)ccc2C1=O	·	·	25µM*	·	·
Cc1cccc(N=Nc2cnc(N)s2)c1	-3	5%	-8%	5µM*	?
O=C(Nc1ccccc1)Nc1ccc(S(=O)(=O)N2CCCCC2)cc1	0	32µM*	-23%	12%	16µM*[quencher]
CCCCn1c(=O)[nH]c(=O)c2c1nc(-c1ccsc1)n2Cc1ccccc1	-1	-5%	-17%	-14%	-11%
Cc1cccc(N2CCN(S(=O)(=O)c3cc(C(=O)Nc4ccc(Oc5ccccc5)cc4)ccc3F)CC2)c1C	·	28µM*	-13%	0%	-17%
COc1cc2[nH]c(Cl)c([N+](=O)[O-])c2cc1OC	-48*	?	-10%	14µM*	?
O=[N+]([O-])c1ccc(C2Oc3ccccc3C3CC(c4ccccc4)=NN32)s1 (stereo not drawn)	-11	?	·	14µM*	14µM*[quencher]
C[C@@H](O)CCC[C@H](O)/C=C/[C@H]1[C@H](O)CC(=O)[C@@H]1C/C=C\CCCC(=O)O	-3	1%	·	-8%	-6%
COc1ccc(CCNC(=O)Cc2c(C)c3c(cc(C)c4c(C)c(C)oc43)oc2=O)cc1	·	-3%	10%	1%	1%
O=C(N/N=C/c1ccc(N2CCOCC2)c([N+](=O)[O-])c1)c1ccc(F)cc1	0	9%	-15%	11µM*	-29%
Cc1c(Cl)cccc1NC(=O)CCn1nc(C)c2c(C)n(-c3ccccc3)nc2c1=O	·	2%	13%	7%	-2%
CO[C@@H]1COC(=O)[C@H](C)NC(=O)C/C=C\[C@@H](C)[C@H](OC)COC(=O)[C@H](C)NC(=O)C/C=C\[C@H]1C	1	-1%[11.6 µM]	·	-14%[11.5 µM]	-9%[11.6 µM]
Cc1ccc(C)c(NC(=O)CN2C(=O)C3(SCC(=O)N3c3ccc(C)c(C)c3)c3ccccc32)c1 (stereo not drawn)	·	-6%	-26%	-6%	-13%
CCOC(=O)CCc1c(C)nc2cc(-c3cc(OC)cc(OC)c3)[nH]n2c1=O	·	10%	-21%	8%	-9%
Cc1ccc([N+](=O)[O-])cc1S(=O)(=O)NCCc1c(C)[nH]c2c(C)cccc12	3	12%	-11%	-17%	-21%
Cc1ccc(-n2c(O)c(/C=N/Nc3ccc(S(=O)(=O)N4CCOCC4)cc3[N+](=O)[O-])c3ccccc3c2=O)c(C)c1	-7	-9%	-16%	13µM*	?
CCOc1cccc2sc(N3CCN(C(=O)C(C)(C)C)CC3)nc12	·	-7%	-24%	-16%	-9%
N#C/C(=C\c1cc2ccccc2nc1N1CCOCC1)C(=O)Nc1ccc(N2CCOCC2)cc1	0	-6%	1%	14µM*	?
Cc1cc(C)cc(-n2ccn3c(CC(C)(C)CC(=O)O)nnc3c2=O)c1	·	3%	-8%	0%	-6%
Oc1c(Cl)cc(Cl)cc1C=Nc1ccc(Br)cc1	0	-4%	?	?	-8%
COc1ccc(/C(C)=N/Nc2nc3ccccc3nc2C)cc1	-1	6%	-13%	11µM*	?
Cc1ccc(CNC(=O)C(=O)NCC(c2ccco2)S(=O)(=O)c2ccccc2)cc1 (stereo not drawn)	·	-4%	-12%	7%	1%
O=c1c(-c2cccs2)nc2cncnc2n1-c1ccccc1	1	·	·	·	·
CCc1oc(C(=O)O)cc1COC	0	6%	-2%	-1%	1%
CCOC(=O)N1CCC(NC(=O)c2oc3c(c2C)-c2[nH]ncc2CC3)CC1	-41*	5%	-8%	?	-15%
